The campaign covered roughly 360,000 compounds. About 3,500 (0.97%) were called active. Only a selection was taken, and actives are over-represented in it overall. Unmarked numbers belong to inactive results.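 Rule for the calls: active = activation above a per-plate cutoff, the mean activation of sample wells on that plate plus 3 SD (cut at about 8% in these data); inactive = the rest.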

This assay deals with Melanocortin receptor 4 (Homo sapiens) (UniProt P32245). The assay is described as follows: MC4R agonists recruiting beta-arrestin, primary screen, cell-based, luminescence, agonist arm of biased-ligand search (AID 540308). The following applies: U2OS MC4R beta-arrestin complementation, at 8.9 µM, hits give high values, percent of melanotan II response, DMSO zero.
Sequence of Melanocortin receptor 4 (Homo sapiens) (P32245 whole entry, looked up): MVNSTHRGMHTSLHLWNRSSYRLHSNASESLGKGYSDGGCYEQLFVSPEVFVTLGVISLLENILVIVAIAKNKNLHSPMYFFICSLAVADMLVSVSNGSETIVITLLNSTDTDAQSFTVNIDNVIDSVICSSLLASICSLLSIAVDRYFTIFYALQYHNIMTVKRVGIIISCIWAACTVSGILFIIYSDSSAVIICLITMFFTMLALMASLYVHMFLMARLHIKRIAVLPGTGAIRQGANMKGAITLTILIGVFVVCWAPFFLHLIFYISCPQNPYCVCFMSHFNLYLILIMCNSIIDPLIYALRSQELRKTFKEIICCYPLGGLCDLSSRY
In the case of `COc1ccc(O)c(/C=N/N=C/c2cccc([N+](=O)[O-])c2)c1`, the activation was -0.29%.
For `COc1ccc(OC)c(NC(=O)C2(C)CCN2C(=O)Cc2ccccc2)c1` (stereo not drawn), the activation was -0.64%.
In the case of `Cc1cc(-c2nc(C)c(-c3nnc(SCC(=O)Nc4ccccc4)n3C)s2)no1`, the activation is -2.39%.
For the molecule `COc1cc(/C=C2\Oc3ccc(C#Cc4ccc(O)cc4)cc3C2=O)cc(OC)c1`, the activation is 10.2% (active).
For `N#C/C(=C(/O)COC(=O)COc1ccc(Cl)cc1)c1nc2ccccc2[nH]1`, the activation is 14.5% (active).
Under `COc1cc(C(O)c2nc(-c3cnn(C)c3)cs2)ccc1F` (stereo not drawn) stands -1.52%.
For the molecule `COc1ccc(Nc2cc(=O)oc3ccccc23)cc1`, the activation is -0.49%.
Regarding `CCCNC(=O)c1cc(C2CCCCN2C(=O)OC)on1` (stereo not drawn), the activation is -0.19%.
Turning to `CCCC(=O)N1CCC1(C)C(=O)NCc1ccc(C(C)C)cc1` (stereo not drawn), the activation is 1.64%.
For the molecule `CCC(=O)N1CCC(C)(C(=O)Nc2cc(OC)c(OC)c(OC)c2)C1` (stereo not drawn), the activation was -0.53%.
Take `CC(=O)NC(c1ccccc1)c1nc(-c2cccc(C(C)C)c2)cs1` (stereo not drawn): the activation was -1.73%.
For the molecule `CC1(C(=O)NCC2CCOCC2)Cc2c(-c3cccc(C(N)=O)c3)ccnc2O1` (stereo not drawn), the activation is 0.47%.
For `CCOC(=O)c1c(C)[nH]c(C(=O)NCCN2CCOCC2)c1C`, the activation was -1.01%.
For `N#Cc1cccc(NC(=O)c2cc(C3CCCCN3C(=O)CCc3ccccc3)on2)c1` (stereo not drawn), the activation was -1.43%.
As for `O=C(Nc1cccc(Cc2ccccc2)c1)Nc1ccc2nc([C@@H]3O[C@H](CO)[C@@H](O)[C@H](O)[C@H]3O)[nH]c2c1`, the activation is -0.22%.
Regarding `Cc1ccc(COc2ccc(C(=O)NN)cc2)cc1`, the activation was 6.84%.
In the case of `NC(=O)C1CCN(C(=O)c2cn(-c3ccccc3)nc2-c2cccnc2)CC1`, the activation is 8.8% (active).
For `CC(=O)Oc1ccc(Cn2c(C)c(C(=O)NCc3ccc(C#N)cc3)sc2=O)cc1`, the activation is 0.49%.
Turning to `Cc1cccc2sc(N(CCCN(C)C)C(=O)CCS(=O)(=O)c3ccccc3)nc12`, the activation was -2.28%.
Turning to `COc1cc2ccccc2cc1C(=O)Nc1ccncc1`, the activation was -0.89%.
On to `COc1cccc(CNC(=O)c2nnn(CC(=O)Nc3cc(C)ccc3C)c2N)c1`, for which the activation is 3.53%.
Turning to `COc1cccc(CN2CCC(C(=O)NC(c3ccc4c(c3)OCO4)c3ccccn3)CC2)c1` (stereo not drawn), the activation was -1.26%.
Take `O=C(NCCNc1ccc([N+](=O)[O-])cc1)c1cccc2c(Br)cccc12`: the activation was 8.32% (active).
For the molecule `O=C(CCC(=O)Nc1ccccc1)N/N=C/c1ccccc1F`, the activation is -0.29%.
The figure for `Cc1cccnc1C(NC(=O)C1CCN(Cc2ccc(Cl)c(Cl)c2)CC1)c1ccc(Cl)cc1` (stereo not drawn) is -0.01%; for `CCN1CCN(CCNC(=O)c2ccc(/C=C3/Sc4ccccc4N(Cc4cccc(C)c4)C3=O)cc2)CC1` it is 13.8% (active); for `OC[C@@H]1CN(Cc2ccncc2)C[C@H](n2cnc3c(N4CCN(c5ccccc5)CC4)ncnc32)O1` it is 0.16%.
For the molecule `C=CCC(NC(=O)Cc1ccccc1)C(=O)NCCC` (stereo not drawn), the activation is -0.94%.
The figure for `Cc1ccc(F)c(S(=O)(=O)NC(=O)C2(C)CCN2C(=O)c2ccco2)c1` (stereo not drawn) is 0.44%; for `OC(c1ccc(Cl)c(F)c1)c1ncc(-c2ccccc2Cl)[nH]1` (stereo not drawn) it is 5.44%.
On to `CN(Cc1ccccc1)C(=O)c1ccc(COc2ccccc2)cc1`, for which the activation was -0.25%.
As for `O=C(Nc1ccc2oc(-c3ccccc3F)nc2c1)c1ccco1`, the activation was -1.85%.
For the molecule `CC1(C(=O)NS(=O)(=O)c2cccc(OC(F)F)c2)CCN1C(=O)COc1ccc(Cl)cc1` (stereo not drawn), the activation was -1.09%.
On to `Cc1ccc(OCC(=O)Nc2ccc(NC(=O)c3cccs3)cc2)c(C)c1`, for which the activation was 2.63%.
As to `CCNC(=O)C1(C)CCN(Cc2ccc(C(=O)OCC)o2)C1` (stereo not drawn), the activation is -1.16%.
With `COC(=O)c1ccc(CN2C(=O)C(Cc3ccccc3)ON=C2c2ncccc2C)o1` (stereo not drawn), the activation is 0.08%.
The figure for `N#CCC(=O)N/N=C/c1cn(Cc2ccc3ccccc3c2)c2ccccc12` is 11.1% (active); for `Cc1ccc2nc(-c3ccncc3)cc(C(=O)Nc3ccncc3)c2c1` it is 10.5% (active); for `CCOCC(=O)Nc1cc(OC)c(Cl)cc1OC` it is -0.35%.
Regarding `CCOc1cc(NC(=O)Nc2ccccc2)c(OCC)cc1NC(=O)CC`, the activation is 0.85%.
Regarding `COc1ccc(Br)c(Cn2c(C)c(C(=O)NCc3cccs3)sc2=O)c1`, the activation is 0.68%.
Take `COc1cc(/C=N/NC(=O)Nc2ccccc2)ccc1OCCOc1ccccc1C`: the activation was 21.2% (active).
For the molecule `CCCS(=O)(=O)NC(=O)C1(C)CCCN(C(=O)c2ccnc(Cl)c2)C1` (stereo not drawn), the activation was -0.96%.
With `CCOC(=O)c1[nH]c2c(c1-c1ccccc1)C(=O)CC(c1ccc(Cl)cc1)C2` (stereo not drawn), the activation was 13.1% (active).
For `COc1ccc(-n2nnnc2SCC(=O)NCc2cccs2)cc1`, the activation is -3.21%.
As for `OC[C@@H]1CN(Cc2cccs2)C[C@H](n2cnc3c(Nc4ccccc4)ncnc32)O1`, the activation is 0.44%.
For `O=C(Nc1ccon1)c1nc[nH]c1C(=O)NCc1ccccc1`, the activation is -0.8%.
Consider `COc1cccc(CNc2nc3cc(-c4csc5ccccc45)sc3c(=O)n2C)c1`, for which the activation was 6.53%.
The figure for `O=c1[nH]cnc2c1c(-c1ccccc1)cn2-c1ccc(F)cc1` is 8.69% (active).
Consider `O=C(O)c1ccccc1-c1cccc2nncn12`, for which the activation is 1.15%.
For the molecule `COc1cccc(-c2cnc3c(NC(C)=O)cc(-c4cccc(NC(C)=O)c4)cn23)c1`, the activation is 7.42%.
Regarding `CCOC(=O)/C(C#N)=C/c1ccc(OCC(=O)Nc2ccccc2)c(OC)c1`, the activation is 8.67% (active).
The figure for `C/C(=N\Nc1ccc(Cl)nn1)c1ccccc1O` is -0.38%.
In the case of `COc1ccc(N2CCN(C(=O)CCc3nc(-c4ccc(C)cc4)no3)CC2)cc1`, the activation is -1.45%.
On to `Cc1ccc(-n2cc3ccc([N+](=O)[O-])cc3n2)cc1`, for which the activation was 16.1% (active).
The figure for `CC(=O)Nc1cccc(-c2ccnc3c2CC(C)(C(=O)NCc2ccco2)O3)c1` (stereo not drawn) is 0.36%; for `COc1cc(NC(=O)c2ccccc2)c(OC)cc1NC(=O)Cc1ccccc1` it is -1.99%; for `Cc1ccc(S(=O)(=O)NCCC(=O)Nc2ccc(C)c(Cl)c2)cc1C` it is 10.6% (active).
With `Cc1oc2cc(Br)c(O)c(Br)c2c1C(=O)c1ccccc1`, the activation is -0.65%.
Under `COc1cc(/C=C(/NC(=O)c2ccccc2)C(=O)Nc2cccc(O)c2)c([N+](=O)[O-])cc1OC` stands 0.1%.
Consider `Cc1ccc(SCC(=O)N2CCN(c3ccc(F)cc3)CC2)cc1`, for which the activation is -0.3%.
Consider `Cc1ccc(-n2c(SCC(=O)NCCC3=CCCCC3)nc3n[nH]c(C)c3c2=N)cc1Cl`, for which the activation is 18.2% (active).
Under `CC(=O)NC(c1ccccc1)c1nc(-c2ccccc2C)cs1` (stereo not drawn) stands 0.3%.
The figure for `Cc1ccc(Nc2nnc(SCc3ccccc3)s2)cc1` is 16.6% (active); for `COc1ccccc1C(=O)OCC(=O)NCCNC(=O)COC(=O)c1ccccc1OC` it is -1.16%; for `CC(C)Cn1cc(-c2cncc3nccn23)cn1` it is -1.32%.
Take `CC(=O)Nc1ccc(-c2csc(NC(=O)Nc3ccccc3)n2)cc1`: the activation is 11% (active).
As to `COc1ccc(-c2noc(C(C)NS(=O)(=O)c3ccc(NC(C)=O)cc3)n2)cc1` (stereo not drawn), the activation is -3.52%.
As to `COc1cccc2sc(N(CCCN(C)C)C(=O)C(c3ccccc3)c3ccccc3)nc12`, the activation was 11.3% (active).
As for `CCNC(=S)Nc1ccc2c(c1)c(=O)n(C)n2Cc1ccc(Cl)cc1`, the activation was -1.45%.
As to `CCc1ccc(-c2cc(C(=O)NN3CCN(C)CC3)c3ccccc3n2)cc1`, the activation was -0.59%.
Regarding `CC(C)c1cc(C(=O)NC2CCCCCC2)c2ccccc2n1`, the activation was -0.07%.
For `CCCCCC(=O)N1C[C@H](O)[C@@H](n2cc(COC(=O)c3ccccc3)nn2)C[C@@H]1c1ccc(C)cc1`, the activation was 0.09%.
Regarding `Cc1cc(=O)oc2c3c(cc(OCC(=O)NCC(O)c4ccccc4)c12)OC(C)(C)CC3` (stereo not drawn), the activation is 2.2%.
`Cc1cc(Cl)ccc1-c1nc(NCCN(C)C)nc2ccsc12`: the activation was -0.54%.
Under `CCc1nc2ccc(C(=O)N(C)CCN(C)C)cn2c1N(CC)CCOC` stands -1.01%.
Turning to `COCCCNC(=O)c1cccc2c(-c3ccc(O)c(OC)c3)coc12`, the activation was 0.52%.
Consider `Clc1ccc(-c2cccc3nccn23)cc1`, for which the activation was -0.44%.
Turning to `CCCS(=O)(=O)NC(=O)C1(C)CCN(C(=O)c2sccc2C)C1` (stereo not drawn), the activation is -0.75%.
Consider `COc1ccc(S(=O)(=O)N2CCCCC2c2cc(C(=O)NCc3ccc(F)cc3)no2)cc1` (stereo not drawn), for which the activation was -0.38%.
With `OC[C@@H]1CN(Cc2ccc3c(c2)OCO3)C[C@H](n2cnc3c(NCc4ccco4)ncnc32)O1`, the activation was 0.72%.
With `CC1(Oc2cccc(F)c2)CCN(Cc2ccccc2OC(F)F)C1` (stereo not drawn), the activation is -1.66%.
Under `CCCc1ccc(C(O)c2ncc(-c3cccc(OC)c3)[nH]2)cc1` (stereo not drawn) stands -1.27%; under `COC(=O)c1sccc1NC(=O)CCC1CCCC1`, 10.9% (active).
Take `COc1cc(NC(=O)c2ccc3c(c2)OCO3)ccc1NC(=O)c1cccs1`: the activation is -0.83%.
In the case of `Cc1ccnc(N2C(=O)c3ccc([N+](=O)[O-])cc3C2=O)c1`, the activation is -1.22%.
For `CCCN=C1N(C)C[C@@H]2[C@@H]3C(=O)N(Cc4ccccc4)C(=O)[C@@H]3[C@](C)(C(=O)OC)N12`, the activation was -1.43%.
Consider `CCCCNC(=O)CSc1nc2n[nH]c(C)c2c(=N)n1-c1cccc(Cl)c1C`, for which the activation is -1.55%.
The figure for `NC(N)=Nc1nc(-c2ccccc2)c2cc(Cl)ccc2n1` is 9.69% (active); for `COc1ccc(CNc2nnnn2C)cc1` it is -2.31%.
For the molecule `Fc1ccccc1COc1ccccc1CNCc1ccncc1`, the activation was -1.5%.
Consider `Cc1ccc(/C=N/NC(=O)COc2ccccc2-c2ccccc2)cc1`, for which the activation is 1.38%.
Consider `O=C(CN1CCN(Cc2ccccc2)CC1)NC(c1ccccc1)c1ccccc1`, for which the activation is 1.85%.

Source of the values: PubChem BioAssay AID540308 (The Scripps Research Institute Molecular Screening Center, 2011).
